This note sets out measurements from PubChem BioAssay.

Activity calls are given as the source filed them. Unless noted, the rule behind the calls is not given here.

For assay [1], the system named is Wnt5a (protein binding on small-molecule microarray). Put plainly: small molecules binding Wnt5a protein – biophysical, small-molecule microarray, 635/667 nm fluorescence, primary screen (AID 1142).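 Note: fluorescence read at 667 nm with signal to noise per printed feature.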 The note with it: 635 nm fluorescence, higher = more signal.
Assay [2] in a line: ATP-based viability of Huh7 replicon cells – cell-based, CellTiter-Glo luminescence, basal, 48 h, cytotoxicity control for HCV replication inhibitor project, primary screen (AID 1143).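 Note: Huh7 hepatoma cells carrying a hepatitis C replication reporter with no stimulus; test concentration not given here.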 The note with it: higher = more signal, called active from +8 up or from −8 down. Background: A replicon is a self-replicating genome or part of one, used to study replication in cells.
Assay [3] in a line: Pseudomonas biofilm growth suppression – PAO1 strain, BacTiter-Glo luminescence, LB-PBS, primary screen (AID 1144). The note with it: P. aeruginosa PAO1 biofilm, 12 h, higher = more signal.
The nature of assay [4]: basal CRE-LacZ reporter activity in PC12 – cell-based, unstimulated, primary screen (AID 1145). Particulars: no forskolin, luminescence, 4.5 h, higher = more signal, called active from +8 up or from −8 down.
A short description of assay [5]: forskolin-driven CRE-LacZ activity in PC12 – cell-based, CRE-LacZ reporter, forskolin-stimulated, primary screen (AID 1146).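 Note: PC12 cells with 6xCRE LacZ reporter stimulated by forskolin 10 µM; beta-galactosidase reporter signal reflecting CREB driven transcription.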 The note with it: luminescence, 4.5 h, higher = more signal, called active from +8 up or from −8 down.
In assay [6] the target is Streptavidin (Streptomyces avidinii) (UniProt P22629). The assay can be described thus: compounds binding control protein streptavidin – biophysical, small-molecule microarray, 635/667 nm fluorescence, artefact control for SMM compound annotation, primary screen (AID 1147).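 Note: signal reflects streptavidin binding to arrayed compounds as a control protein.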 The note with it: higher = more signal.
Assay [7] can be described thus: probe aInhba binding on compound microarray – biochemical, small-molecule microarray, 635/667 nm fluorescence, primary screen (AID 1148).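 Note: score merges 667nm spot fluorescence with signal-to-noise for antibody binding to printed compounds.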 The note with it: higher = more signal.
For assay [8], the target named is Torsin-1A (Homo sapiens) (UniProt O14656). The assay can be described thus: TOR1A wild-type binding on microarray – cell lysate, small-molecule microarray, lysate, 635/667 nm, primary screen (AID 1149). Particulars: COS7 hTOR1A-WT lysate, 635 nm fluorescence, higher = more signal.
Assay [9] shares this target. Put plainly: torsin A mutant lysate binding on microarrays – cell lysate, small-molecule microarray, COS7 lysate, 635/667 nm fluorescence, primary screen (AID 1150).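 Note: score pools 667 nm emission and signal to noise measuring lysate protein binding.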 The note with it: COS7 hTOR1A mutant lysate, 635 nm fluorescence, higher = more signal.
Assay [10] concerns Sonic hedgehog protein (Shh). The assay can be described thus: Sonic hedgehog microarray binding compounds – biochemical, small-molecule microarray, 635/667 nm fluorescence, primary screen (AID 1151).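 Note: Shh protein binding to compounds spotted on small-molecule microarray slides; score combines spot fluorescence intensity with signal-to-noise across triplicate slides.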 The note with it: 635 nm fluorescence, higher = more signal.
Assay [11] is described as follows: optical density shifts of acrAB sulA E. coli – strain DRC41, OD650, 48 h, E. coli filamentation inducer project, primary screen (AID 1152).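 Note: E. coli MC1000 strain DRC41 lacking acrAB efflux pump and sulA.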 Particulars: higher = more signal, called active from +8 up or from −8 down.
The nature of assay [12]: probe aLefty1 binding on compound microarray – biochemical, small-molecule microarray, 635/667 nm fluorescence, primary screen (AID 1153).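 Note: score merges spot fluorescence with signal-to-noise ratio from the scanned slide images.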 Particulars: higher = more signal.
Assay [13] is described as follows: plasmodial surface anion channel blockers, osmotic lysis – cell-based, P. falciparum Indochina, OD700, 1 h, primary screen (AID 1154). The note with it: P. falciparum Indochina infected RBC osmotic lysis, higher = more signal, called active from +8 up or from −8 down.
Assay [14] is described as follows: plasmodial surface anion channel blockers, osmotic lysis – cell-based, P. falciparum Indochina, OD700, 2 h, primary screen (AID 1155).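 Note: lysis reports solute entry through the parasite surface anion channel PSAC.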 The note with it: P. falciparum Indochina infected erythrocytes, higher = more signal, called active from +8 up or from −8 down.
Assay [15] in a line: changes in parasitized red cell lysis, either direction – P. falciparum Indochina, OD700, 3 h, PSAC antagonist project, primary screen (AID 1156). The note with it: P. falciparum-infected erythrocytes, osmotic lysis, higher = more signal, called active from +8 up or from −8 down.
The nature of assay [16]: plasmodial surface anion channel blockers, osmotic lysis – cell-based, P. falciparum Indochina, OD700, 18 h, primary screen (AID 1157). Particulars: P. falciparum Indochina infected erythrocytes, osmotic lysis OD700, 18 h; higher = more signal, called active from +8 up or from −8 down.
The nature of assay [17]: S6 kinase pathway phospho-S6 level changes – cell-based, A549, cytoblot, luminescence, serum-stimulated, primary screen (AID 1158).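 Note: serum-stimulated A549 lung adenocarcinoma cells; signal is phosphorylated S6 detected by cytoblot immunostaining with HRP secondary.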 Particulars: 5 h, higher = more signal.
The target in assay [18] is NADPH oxidase 2 (Homo sapiens) (UniProt P04839). The assay can be described thus: compounds shifting NOX2 Amplex Red fluorescence – cell-based, HEK293-NOX2, PMA-stimulated, NOX inhibitor project, primary screen (AID 1159). Note: test concentration not given here. The note with it: 45 min, higher = more signal, called active from +8 up or from −8 down.
For assay [19], the target named is NADPH oxidase 4 (Homo sapiens) (UniProt Q9NPH5). The assay can be described thus: compounds shifting NOX4 Amplex Red fluorescence – cell-based, HEK293-NOX4, tetracycline-induced, NOX inhibitor project, primary screen (AID 1160). The note with it: HEK293-NOX4, Amplex Red H2O2 fluorescence, 45 min; higher = more signal, called active from +8 up or from −8 down.
Assay [20] addresses NADPH oxidase 5 (Homo sapiens) (UniProt Q96PH1). Put plainly: compounds shifting NOX5 Amplex Red fluorescence – cell-based, HEK293-NOX5, NOX inhibitor project, primary screen (AID 1161). The note with it: HEK293-NOX5, ionomycin, 45 min, higher = more signal.

Chain of Streptavidin (Streptomyces avidinii) (P22629 whole entry, looked up): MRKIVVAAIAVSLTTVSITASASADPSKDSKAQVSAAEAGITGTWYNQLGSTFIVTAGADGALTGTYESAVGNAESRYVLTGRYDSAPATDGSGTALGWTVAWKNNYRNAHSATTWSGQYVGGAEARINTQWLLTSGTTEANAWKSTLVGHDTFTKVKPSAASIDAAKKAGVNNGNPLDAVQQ
Chain of NADPH oxidase 5 (Homo sapiens) (Q96PH1 whole entry, looked up): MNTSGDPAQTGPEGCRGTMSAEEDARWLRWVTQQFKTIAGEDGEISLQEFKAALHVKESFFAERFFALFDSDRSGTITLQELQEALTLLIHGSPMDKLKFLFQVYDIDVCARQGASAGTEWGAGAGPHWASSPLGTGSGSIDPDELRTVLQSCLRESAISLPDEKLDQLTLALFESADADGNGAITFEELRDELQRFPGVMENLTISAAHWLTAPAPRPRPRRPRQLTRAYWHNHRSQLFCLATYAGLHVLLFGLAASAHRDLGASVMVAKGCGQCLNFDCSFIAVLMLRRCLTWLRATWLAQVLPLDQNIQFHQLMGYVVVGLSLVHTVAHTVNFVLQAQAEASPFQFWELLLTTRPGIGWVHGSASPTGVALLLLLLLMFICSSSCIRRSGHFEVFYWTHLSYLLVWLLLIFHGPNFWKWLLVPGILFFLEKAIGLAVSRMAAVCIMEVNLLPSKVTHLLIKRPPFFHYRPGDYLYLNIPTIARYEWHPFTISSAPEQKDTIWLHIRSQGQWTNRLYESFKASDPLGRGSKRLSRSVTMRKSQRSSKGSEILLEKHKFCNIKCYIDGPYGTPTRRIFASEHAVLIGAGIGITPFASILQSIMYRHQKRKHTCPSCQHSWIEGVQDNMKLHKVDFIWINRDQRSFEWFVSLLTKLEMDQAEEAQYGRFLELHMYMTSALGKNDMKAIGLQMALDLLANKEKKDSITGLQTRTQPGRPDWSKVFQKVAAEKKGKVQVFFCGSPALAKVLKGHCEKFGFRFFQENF
Chain of Torsin-1A (Homo sapiens) (O14656 whole entry, looked up): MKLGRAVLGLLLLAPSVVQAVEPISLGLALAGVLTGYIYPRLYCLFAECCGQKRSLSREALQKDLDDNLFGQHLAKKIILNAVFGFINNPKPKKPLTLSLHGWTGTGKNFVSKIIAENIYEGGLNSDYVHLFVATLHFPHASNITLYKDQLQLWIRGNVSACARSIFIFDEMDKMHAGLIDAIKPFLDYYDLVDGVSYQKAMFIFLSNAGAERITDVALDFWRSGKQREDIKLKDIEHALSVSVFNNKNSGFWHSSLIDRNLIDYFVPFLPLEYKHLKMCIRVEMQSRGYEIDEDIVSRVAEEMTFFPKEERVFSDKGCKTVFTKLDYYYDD
Chain of NADPH oxidase 4 (Homo sapiens) (Q9NPH5 whole entry, looked up): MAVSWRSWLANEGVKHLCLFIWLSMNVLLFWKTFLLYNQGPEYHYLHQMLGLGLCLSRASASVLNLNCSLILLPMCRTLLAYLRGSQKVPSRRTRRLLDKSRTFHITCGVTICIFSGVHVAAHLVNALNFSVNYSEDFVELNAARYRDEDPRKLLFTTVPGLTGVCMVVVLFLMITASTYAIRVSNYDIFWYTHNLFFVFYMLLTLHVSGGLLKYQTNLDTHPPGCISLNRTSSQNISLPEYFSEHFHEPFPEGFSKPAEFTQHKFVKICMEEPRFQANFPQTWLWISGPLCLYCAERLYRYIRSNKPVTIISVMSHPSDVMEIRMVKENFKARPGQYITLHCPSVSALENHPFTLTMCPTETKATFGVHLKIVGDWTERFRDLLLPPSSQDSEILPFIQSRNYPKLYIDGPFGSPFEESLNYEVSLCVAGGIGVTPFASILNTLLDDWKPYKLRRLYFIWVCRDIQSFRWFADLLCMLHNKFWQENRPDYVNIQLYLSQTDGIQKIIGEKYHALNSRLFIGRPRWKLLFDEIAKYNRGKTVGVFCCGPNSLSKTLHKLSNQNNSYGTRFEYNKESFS
Chain of NADPH oxidase 2 (Homo sapiens) (P04839 whole entry, looked up): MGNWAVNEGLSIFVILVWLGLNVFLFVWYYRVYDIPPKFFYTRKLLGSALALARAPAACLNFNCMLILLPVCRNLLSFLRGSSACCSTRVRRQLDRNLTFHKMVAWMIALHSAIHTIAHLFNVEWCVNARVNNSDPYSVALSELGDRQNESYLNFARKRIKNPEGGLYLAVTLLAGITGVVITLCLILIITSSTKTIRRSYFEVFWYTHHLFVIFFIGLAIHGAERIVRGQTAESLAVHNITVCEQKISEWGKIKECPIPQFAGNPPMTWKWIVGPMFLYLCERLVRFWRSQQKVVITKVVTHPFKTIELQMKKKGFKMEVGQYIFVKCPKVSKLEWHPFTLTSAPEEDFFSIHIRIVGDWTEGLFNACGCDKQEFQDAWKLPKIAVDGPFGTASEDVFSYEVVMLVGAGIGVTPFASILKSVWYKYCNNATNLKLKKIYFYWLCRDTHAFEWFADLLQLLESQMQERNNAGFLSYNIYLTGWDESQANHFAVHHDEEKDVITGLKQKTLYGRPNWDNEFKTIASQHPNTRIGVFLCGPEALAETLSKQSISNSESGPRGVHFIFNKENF

`C=CCNC(=O)[C@H]1[C@@H]2C(=O)O[C@@H](c3ccccc3)[C@@H](c3ccccc3)N2[C@@H](c2ccccc2OCCO)[C@]12C(=O)Nc1ccc(C#CCC(C(=O)OC)C(=O)OC)cc12`: the composite z-score came to 0.761 in assay [1]; 0.999 in assay [6]; 0.277 in assay [7]; 0.954 with Torsin-1A (Homo sapiens) [8]; 1.06 with Torsin-1A (Homo sapiens) [9]; 1.84 in [10]. Moreover, in assay [12], the composite z-score amounted to 0.924. For the same compound, the z-score in assay [2] is -3.8 (inactive); in assay [3], 0.608 (inactive); in assay [4] it was -0.0784 (inactive); in assay [5], 0.876 (inactive); in assay [11], 0.0038 (inactive); in assay [13], 5.08 (inactive). Further, the z-score in [14] was 1.84 (inactive); in assay [15], -0.223 (inactive); in assay [16] it was 0.909 (inactive); in assay [17], -0.318; in assay [18] it was 1.62 (inactive); in assay [19] it was 0.834 (inactive). Also, in [20], the z-score was determined as 1.5.
For the compound `COCCOC(=O)N1C(=O)[C@@]2(c3ccccc31)[C@H](C(=O)N1CCc3cc(OC)c(OC)cc3C1)[C@H]1C(=O)O[C@H](c3ccccc3)[C@H](c3ccccc3)N1[C@@H]2c1ccc(OCCO)cc1`, the composite z-score in assay [1] is 0.146; in assay [6], 0.547; in assay [7], 0.0569; with Torsin-1A (Homo sapiens) [8], 0.0657; with Torsin-1A (Homo sapiens) [9] it was 1.21; in assay [10], 1.41. The composite z-score in [12] turned out to be 0.18. The z-score was -0.704 (inactive) in assay [2]; 0.73 (inactive) in [3]; 0.685 (inactive) in assay [4]; -0.653 (inactive) in assay [5]; 1.12 (inactive) in assay [11]; 5.69 (inactive) in assay [13]. In addition, the z-score in [14] was 1.85 (inactive); in [15], 0.757 (inactive); in assay [16], 0.983 (inactive); in assay [17] it was 0.0824; in [18], 0.238 (inactive); in [19] it was 0.974 (inactive). Further, the z-score in assay [20] came to 1.19.
Consider `[N-]=[N+]=NCc1ccccc1[C@@H]1OC(c2ccc(OCCCO)cc2)=N[C@]1(Cc1ccccc1)C(N)=O`, for which the composite z-score is 0.601 in assay [1]; 2.03 in assay [6]; 0.228 in assay [7]; 0.162 in the assay with Torsin-1A (Homo sapiens) [8]; -0.106 with Torsin-1A (Homo sapiens) [9]; -0.315 in assay [10]. In [12], this compound had a composite z-score of 0.0429. The z-score in assay [2] is -1.72 (inactive); in [3], -1.85 (inactive); in assay [4] it was -1.19 (inactive); in assay [5], -2.1 (inactive); in assay [11], -0.451 (inactive); in assay [13] it was 21.9 (active). Besides, the z-score in assay [14] was 4.7 (inactive); in [15], 2.64 (inactive); in assay [16], 1.03 (inactive); in assay [17], 0.929; in assay [18] it was -2.06 (inactive); in [19], 0.76 (inactive). In addition, the z-score in [20] is -2.22.
`C=CCOC(=O)[C@H]1[C@@H]2C(=O)O[C@@H](c3ccccc3)[C@@H](c3ccccc3)N2[C@@H](c2ccc(OCCOC(=O)[C@@H]3C[C@@H]4C(=O)N[C@@H](CC(C)C)C(=O)N4[C@@H]3c3ccc(O)cc3)cc2)[C@]12C(=O)Nc1ccccc12`: the composite z-score in [1] was 0.384; in assay [6], 0.359; in assay [7], 0.0442; with Torsin-1A (Homo sapiens) [8], 0.941; with Torsin-1A (Homo sapiens) [9], 0.95; in assay [10] it was 2.08. The composite z-score in assay [12] was 0.439. Also, the z-score was -1.37 (inactive) in [2]; -1.04 (inactive) in [3]; -0.541 (inactive) in [4]; 0.0707 (inactive) in assay [5]; 0.204 (inactive) in [11]; 3.03 (inactive) in assay [13]. In addition, the z-score in assay [14] is 1.3 (inactive); in assay [15] it was 4.45 (inactive); in assay [16], 1.04 (inactive); in assay [17], -0.197; in [18], 1.63 (inactive); in assay [19], 1.18 (inactive). The z-score in assay [20] worked out at 1.49.
